A selection: hits, their analogues and other compounds. The true share with any hit is near 19%.
AMA1-RON2 inh: disrupts binding of P. falciparum AMA1 to RON2; AlphaScreen AMA1-biotinylated RON2 peptide binding; actives 0.2% (n = 360,000); Potency, µM (titrated, usually from 58.2 µM), most hits filed as inhibitors; also: nearly all actives have a fitted effect of over 45% in size
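AMA1 (3D7) with his tag at 25 nM final met compounds first, then biotinylated RON2 peptide at 25 nM; detection used donor plus acceptor beads, 10 µg/mL apiece, read by AlphaScreen after 30 min at room temperature.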
Pf growth 96h: P. falciparum growth inhibition at 96 hour, primary screen for plastid delayed-death inhibitors; P. falciparum luciferase reporter growth, 96 h; Potency, µM (top dose mostly 28.7 µM), most hits filed as inhibitors; actives 6.9% (n = 320,000); AID 504834
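Two-generation exposure (96 h) targets delayed-death phenotype. Reporter parasites carrying integrated firefly luciferase, in red cells at 2% hematocrit and 0.05% parasitemia final, kept at 37 C, 5% CO2; luminescence loss indicates inhibition.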
Shiga inhibitor: inhibitors of Shiga toxin in Vero cells | actives 9.2% (n = 290,000) | AID 2315 | inhibition, % at 38.7 µM | Vero cells, Shiga toxin protein synthesis inhibition reporter; in the data active = inhibition mostly above about 28%, no sharp cut-off; inactive = mostly below about 43%
SARS PLpro yeast: inhibitors of SARS-CoV papain-like protease in yeast. S. cerevisiae expressing SARS-CoV PLpro, growth rescue. Potency, µM (series often up to 32.9 µM), most hits filed as activators. actives 0.19% (n = 330,000); calls by dose curve; also: nearly all actives have a fitted effect of over 55% in size
Pf growth 48h: P. falciparum growth inhibition at 48 hours (one generation); Potency, µM (highest dose often 28.7 µM), most hits filed as inhibitors; P. falciparum luciferase growth in erythrocytes, 48 h; actives 5.9% (n = 310,000)
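Luciferase-expressing parasites in RBCs, 2% Hct / 0.1% parasitemia final; RPMI 1640 + 0.5% Albumax; 37 C, 5% CO2, one generation; luminescence read-out, lower signal = inhibition.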
Cycloheximide cs: counter-screen for Shiga toxin inhibitors: cycloheximide protein synthesis inhibition; cell reporter, cycloheximide protein synthesis inhibition counterscreen; max response, %; actives 12% (n = 300,000); AID 2314; in the data active = max response mostly above about 13%, no sharp cut-off; inactive = mostly below about 14%; also: read at 38.3 µM for the half of the compounds with a filed dose
A number is an active result; . = inactive; ? = inconclusive; / = no result shown; [ ] = another dose, or the depositor's remark. Unless noted, calls follow the shape of the dose curve; as a rule, active = well fitted curve in the direction sought with a large enough effect; inconclusive = small, poorly fitted or top-dose-only effect, or another doubt; inactive = no such curve, though single readings can be large; an effect the other way counts as inactive or inconclusive.

SMILES	AMA1-RON2 inh	Pf growth 96h	Shiga inhibitor	SARS PLpro yeast	Pf growth 48h	Cycloheximide cs
Cc1ccc(N(C(=O)CNC(=O)c2ccco2)C(C(=O)NC2CCCCC2)c2ccncc2)c(C)c1 (stereo not drawn)	.	.	.	.	12µM	.
CN1CCN(C(=O)CN2C(=O)COc3ccc(S(=O)(=O)N4CCOCC4)cc32)CC1	.	5.22µM	.	.	.	.
COc1ccc(-c2ccc(SCC(=O)c3cccs3)nn2)cc1OC	.	?	56	.	.[1.15 µM]	.
CCc1nc2ccccc2c(NC(=O)CN2CCC(C)CC2)c1C	.	7.4µM	.	.	.	.
O=C(CC1N=C2c3ccccc3N=C(SCc3ccc(Cl)cc3)N2C1=O)NCc1ccco1 (stereo not drawn)	.	/	.	.	3.3µM	20
CCOC(=O)c1c(CSC(=N)N)n(C)c2cc(Br)c(OC(C)=O)cc12	.	.	.	.	?	.
CC(Oc1ccc(Cl)cc1)C(=O)N1CCCc2ccccc21 (stereo not drawn)	.	?	.	?	?	.
CCc1nnc(N/N=C/c2ccccc2F)n1N	.	.	.	.	.	.
C/C=C(\C)CN1CCC(n2nccc2NC(=O)c2ccc3c(c2)OCO3)CC1	.	.	.	.	.	.
COc1cccc(CC(NC(C)=O)C(=O)NC2CCN(C(=O)c3ccc(Cl)cc3)CC2)c1OC (stereo not drawn)	.	.	.	.	.	.
Cc1ccc2oc(C(=O)N3CCN(c4cccc(C)n4)CC3)c(C)c2c1	?	?	/	.	.	27.0
COc1ccc(CN(CC(=O)NCc2ccccc2)C(=O)CCC(=O)Nc2cc(C)ccn2)cc1	.	.	.	.	.	.
NS(=O)(=O)c1ccc(N=Nc2c(O)c(C(=O)O)cc3ccccc23)cc1	.	10.4µM	.	.	?	.
CCOC(=O)N1CCN(C(=O)c2nc3ccccc3s2)CC1	.	?	73	.	.	34
O=C(Cc1ccccc1)N1CCN(C(=O)c2ccco2)CC1	.	.	.	.	.	.
C/C(=N\NC(=O)c1csc(C)c1C)c1ccc(C)s1	.	.	37.9	.	.	38.2
CCc1cc(-c2[nH]ncc2-c2nc3ccccc3n2C)c(O)cc1O	.	.	.	.	.	.
COc1cccc(N2CCN(S(=O)(=O)c3ccc(-n4cnnn4)cc3)CC2)c1	.	.	.	.	.	.
COc1ccc(/C=N/Nc2cc(OC)ncn2)cc1	.	.	97	.	.	25
O=C(O)CC1S/C(=N/N=C/C2CC=CCC2)NC1=O (stereo not drawn)	.	5.86µM	.	.	.	.
O=c1cc(-c2cc3ccccc3o2)c2cc(O)ccc2o1	.	?	.	.	?	.
COC(CNc1ncnc2c1cnn2C)OC	.	.	.	.	.	.
CCC(CC)CN1CCN=C1Nc1ccccc1	.	.	/	.	?	/
CCN(CC)S(=O)(=O)c1cccc(NC(=O)COC(=O)C2COc3ccccc3O2)c1 (stereo not drawn)	.	.	.	.	.	.
O=C(CN1CCN(C(c2ccccc2)c2ccccc2)CC1)N1N=CCC1c1ccccc1 (stereo not drawn)	.	12µM	.	.	?	.
SMILES	AMA1-RON2 inh	Pf growth 96h	Shiga inhibitor	SARS PLpro yeast	Pf growth 48h	Cycloheximide cs
CCOc1ccc(/C=C(/NC(=O)c2ccccc2Cl)C(=O)O)cc1	.	?	.	.	.	.
O=C(Nc1ccncc1)c1ccc2ncsc2c1	.	?	/	.	?	/
COC(=O)c1ccc(N2C(=O)CC(SCCN)C2=O)cc1 (stereo not drawn)	.	.	54	.	.	42
Cn1c2ccccc2c2cc(C(=O)N3CCN(CCO)CC3)sc21	.	.	.	.	.	13.8
COc1ccc(-n2c(SCC(=O)O)nc3sc4c(c3c2=O)CCC4)cc1	.	?	.	.	.	.
O=C(CCN1C(=O)c2ccccc2C1=O)OCN1C(=O)c2ccccc2C1=O	.	.	.	?	/	.
CCCCCC(=O)Nc1nc(C)c(-c2csc(Nc3cc(Cl)ccc3OC)n2)s1	.	3.7µM	.	.	7.4µM	.
COc1cc(/C=C/C(=O)N(C)CC(=O)Nc2ccccc2SC)cc(OC)c1OC	.[11.6 µM]	/	/	.	/	/
COc1ccc(-c2nc(C)ncc2N=Nc2ccccc2)cc1	?	3.7µM	.	.	9.3µM	20
CCOC(=O)C1=C(C)NC(=O)NC1c1c(O)ccc2ccccc12 (stereo not drawn)	.	.	.	.	/	.
C=CCOCCN(C)C1=NS(=O)(=O)c2cc([N+](=O)[O-])ccc21	.	.	.	.	?	.
CCN(CC(=O)NCCc1ccc(S(N)(=O)=O)cc1)Cc1ccccc1	.	.	.	.	.	.
